The text below walks through data of PubChem BioAssay (Tox21).

Each structure is given as a SMILES string. Results filed as inconclusive are left out. Active and inactive are the calls of the source. The call rests on the fitted dose curve.
On the % scale 0 is the no-effect control and ±100 the full control effect; potency means the concentration at half of the fitted maximal effect.

The assay in a line: p53 small molecule agonists, cell-based qHTS assay with human liver microsomes: qHTS cell viability counter screen (AID 1963579). Further: nearly all actives have a fitted effect of over 45% in size. As to conditions: p53RE-bla HCT-116 viability, ATP luminescence, 16 h, HLM; series mostly up to 66 µM; activity change, negative = cytotoxicity: at the top concentration. The source says: National Center for Advancing Translational Sciences [NCATS]
Division of Preclinical Innovation [DPI]
U.S. Environmental Protection Agency [EPA]
National Institutes of Environmental Health Sciences [NIEHS]
National Toxicology Program [NTP]
U.S. Food and Drug Administration [FDA]
p53, a tumor suppressor protein, is activated following cellular insult, including DNA damage and other cellular stresses. The activation of p53 regulates cell fate by inducing DNA repair, cell cycle arrest, apoptosis, or cellular senescence. The activation of p53, therefore, is a good indicator of DNA damage and other cellular stresses. […] The activation of the reporter gene under culture conditions can be detected by fluorescence intensity. This cell line was used to screen the Tox21 10K compound library in the condition of presence of human liver microsomes and to identify agonists that activate the p53 signaling pathway after in vitro metabolic activation (Ooka et al., Archive of Toxicology 96:1975-1987, 2022).
Tox21 Assay Protocol Summary:
The p53RE-bla cells were dispensed at 4,000cells/3ul/well in 1536-well black-clear bottom plates. After the assay plates were incubated at 37 C, 5% CO2 incubator for 5 hours, 23 nL of compounds dissolved in DMSO, positive controls or DMSO only was transferred to the assay plate. Following compound addition, 3 uL of human liver microsomes (XenoTech, Kansas City, KS) at final concentration of 0.5 mg/mL and 1uL of B-Nicotinamide adenine dinucleotide 2'-phosphate (NADPH) at final concentration of 0.5 mg/mL were transferred to the assay plate. The plates were incubated at 37 C for 16 hours. 1 uL of LiveBLAzer detection mixture was added to each well and the plates were incubated at room temperature in the dark for 2 h. Fluorescence intensity at 460 and 530 nm emission and 405 nm excitation were measured by an Envision plate reader. For cell viability readout that measures cytotoxicity, 4 ul/well of CellTiter-Glo reagent was added into the assay plates using a Flying Reagent Dispenser. After 30 min incubation at room temperature, the luminescence intensity in the plates was measured using a ViewLux plate reader.
For the compound `CCOC(=O)C1(c2ccccc2)CCN(CCC(C#N)(c2ccccc2)c2ccccc2)CC1`, the “activity change, negative = cytotoxicity” value was -0.0144% [at 30.3 µM] (inactive). On the same count and under the same terms, next, `CCOS(C)(=O)=O`: -4.46% (inactive). With `CNC(=O)Oc1ccccc1OC(C)C`, the Potency entry is “inactive”.

For the compound `O=C/C=C/c1ccccc1`, the Potency result was “inactive”.

Turning to `ClCCOCOCCCl`, the “activity change, negative = cytotoxicity” value is -4.55% (inactive). Take `O=[N+]([O-])O`: the Potency result is “inactive”.

In the case of `O=C(O)C(F)(F)C(F)(F)C(F)(F)C(F)(F)C(F)(F)C(F)(F)C(F)(F)C(F)(F)C(F)(F)C(F)(F)F`, the “activity change, negative = cytotoxicity” value is -4.84% (inactive).

As for `C[C@]12CC[C@H]3[C@@H](CC[C@@]45O[C@@H]4C(O)=C(C#N)C[C@]35C)[C@@H]1CC[C@@H]2O`, the “activity change, negative = cytotoxicity” value was 1.27% [at 30.3 µM] (inactive). Same read-out and setting: next, `O=Cc1ccc(Cl)cc1Cl`: 7.09% (inactive). Turning to `Oc1ccc(-c2ccccc2)cc1`, the Potency result was “inactive”. The same measure, in the same setting: next, `C=C(C)C(=O)OCC1CO1` (stereo not given): “inactive”. As to `N#Cc1ccccc1Cl`, the “activity change, negative = cytotoxicity” value is 0.815% (inactive). With `CC(C)C1(C)N=C(c2nc3ccccc3cc2C(=O)O)NC1=O` (stereo not given), the Potency result is “inactive”. On to `O=C/C=C/c1ccco1`, for which the “activity change, negative = cytotoxicity” value is 3.37% (inactive). Regarding `CCCCCCCCCCCOC(=O)c1ccccc1C(=O)OCCCCCCCCCCC`, the Potency result was “inactive”.

Take `CC1(C)C(C=C(Cl)Cl)C1C(=O)OC(C#N)c1cccc(Oc2ccccc2)c1` (stereo not given): the Potency entry is “inactive”. On to `CCC(C)(C#N)N=NC(C)(C#N)CC` (stereo not given), for which the “activity change, negative = cytotoxicity” value is 5.81% (inactive). Same read-out and setting: next, `ClC1=C(Cl)[C@]2(Cl)[C@@H]3[C@@H](Cl)[C@H](Cl)C[C@@H]3[C@@]1(Cl)C2(Cl)Cl`: 2.42% (inactive); `Cc1ccccc1CCl`: 0.988% (inactive).

Turning to `CCCCCCCCOC(=O)c1ccccc1C(=O)OCCCCCCCC`, the Potency result was “inactive”. Regarding `O=C(Cl)c1ccccc1`, the “activity change, negative = cytotoxicity” value is -0.625% (inactive). `Nc1ccc(Cc2ccc(N)cc2)cc1`: the Potency result is “inactive”.

As for `CCOP(=O)(OCC)SCCSCC`, the Potency result is “inactive”. On the same count and under the same terms, next, `CCCN(CCC)N=O`: “inactive”. Still for that read-out and setting: next, `CC(C)(C)OOC(C)(C)C`: “inactive”. Take `Clc1ccc(Cl)cc1`: the “activity change, negative = cytotoxicity” value was -0.0238% (inactive). For the compound `COc1cc(OC)nc(Oc2cccc(Oc3nc(OC)cc(OC)n3)c2C(=O)O)n1`, the “activity change, negative = cytotoxicity” value is -4.02% (inactive). Consider `CCCCOC(=O)CCC(=O)OCCCC`, for which the “activity change, negative = cytotoxicity” value was 0.226% (inactive). Same read-out and setting: next, `CCOC(=S)S`: -15.9% (inactive); `Cc1coc2c1CCC(C)C2` (stereo not given): 2.4% (inactive). Consider `CNCC(O)c1ccc(O)cc1` (stereo not given), for which the Potency entry is “inactive”. With `CC(C)c1ccc(O)cc1`, the “activity change, negative = cytotoxicity” value was 6.31% (inactive). Still for that read-out and setting: next, `C=CCc1ccccc1O`: 3.34% (inactive); `CCCCc1c(C)nc(NCC)[nH]c1=O`: -3.65% (inactive). Regarding `N#CSCSC#N`, the Potency is 26.3 µM (active).

As for `Cc1ccc(N)c(N)c1`, the Potency entry is “inactive”. Still for that read-out and setting: next, `[O]=[Cr](=[O])([OH])[O][Cr](=[O])(=[O])[OH]`: 40.7 µM (active); `CCOC(=O)c1ccccc1C(=O)OCC`: “inactive”; `CCN(CC)CCO`: “inactive”. The same measure, in the same setting: next, `Sc1ccccc1`: “inactive”.
